Only some compounds are listed: those with a hit (about 1.1% of all), similar ones and a draw of the others.
Menin MLL FP TR – inhibitors of human menin-MLL interaction, mutant MLL peptide. O00255. actives 0.23% (n = 270,000). Menin + Texas Red MLL mutant peptide, fluorescence polarization. Potency, µM (doses to about 61.6 µM), inactives show at the top dose FP activity change, negative = inhibition, most hits filed as inhibitors; active means well fitted inhibition curve with a large enough effect in the polarisation, with a control signal flat, not every such curve was filed as active; inconclusive means small, poorly fitted or top-dose-only effect, or effect the other way, or a change in a side signal; inactive means no such curve, though single readings can be large or run the other way; the % refers to the polarisation; further: potency means the concentration at half of the fitted maximal effect; % of control where 0% means no effect
Menin MLL FP FL – displaces fluorescein MLL peptide from human menin | Fluorescence polarization, fluorescein-MLL peptide displacement from menin | FP activity change, % at 61.4 µM | 290,000 tested, under 10 active | AID 1766; active means well fitted curve in the direction sought with a large enough effect in the polarisation, not every such curve was filed as active; inconclusive means small, poorly fitted or top-dose-only effect, or effect the other way, or a change in a side signal; inactive means no such curve, though single readings can be large or run the other way; the % refers to the polarisation; further: % of control where 0% means no effect
hERG WT inh – KCNH2 (human, wildtype) channel inhibition. actives 0.37% (n = 340,000). Q12809. U2OS, BacMam KCNH2, thallium flux FluxOr; stronger effect = lower value. activity change, % at 1.84 µM;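 active means maximum activity change below -70%; inconclusive means maximum activity change between -70% and -50%; inactive means maximum activity change above -50%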; further: on the % scale 0 is the no-effect control and ±100 the full control effect
Target sequence (Q12809 whole entry, looked up): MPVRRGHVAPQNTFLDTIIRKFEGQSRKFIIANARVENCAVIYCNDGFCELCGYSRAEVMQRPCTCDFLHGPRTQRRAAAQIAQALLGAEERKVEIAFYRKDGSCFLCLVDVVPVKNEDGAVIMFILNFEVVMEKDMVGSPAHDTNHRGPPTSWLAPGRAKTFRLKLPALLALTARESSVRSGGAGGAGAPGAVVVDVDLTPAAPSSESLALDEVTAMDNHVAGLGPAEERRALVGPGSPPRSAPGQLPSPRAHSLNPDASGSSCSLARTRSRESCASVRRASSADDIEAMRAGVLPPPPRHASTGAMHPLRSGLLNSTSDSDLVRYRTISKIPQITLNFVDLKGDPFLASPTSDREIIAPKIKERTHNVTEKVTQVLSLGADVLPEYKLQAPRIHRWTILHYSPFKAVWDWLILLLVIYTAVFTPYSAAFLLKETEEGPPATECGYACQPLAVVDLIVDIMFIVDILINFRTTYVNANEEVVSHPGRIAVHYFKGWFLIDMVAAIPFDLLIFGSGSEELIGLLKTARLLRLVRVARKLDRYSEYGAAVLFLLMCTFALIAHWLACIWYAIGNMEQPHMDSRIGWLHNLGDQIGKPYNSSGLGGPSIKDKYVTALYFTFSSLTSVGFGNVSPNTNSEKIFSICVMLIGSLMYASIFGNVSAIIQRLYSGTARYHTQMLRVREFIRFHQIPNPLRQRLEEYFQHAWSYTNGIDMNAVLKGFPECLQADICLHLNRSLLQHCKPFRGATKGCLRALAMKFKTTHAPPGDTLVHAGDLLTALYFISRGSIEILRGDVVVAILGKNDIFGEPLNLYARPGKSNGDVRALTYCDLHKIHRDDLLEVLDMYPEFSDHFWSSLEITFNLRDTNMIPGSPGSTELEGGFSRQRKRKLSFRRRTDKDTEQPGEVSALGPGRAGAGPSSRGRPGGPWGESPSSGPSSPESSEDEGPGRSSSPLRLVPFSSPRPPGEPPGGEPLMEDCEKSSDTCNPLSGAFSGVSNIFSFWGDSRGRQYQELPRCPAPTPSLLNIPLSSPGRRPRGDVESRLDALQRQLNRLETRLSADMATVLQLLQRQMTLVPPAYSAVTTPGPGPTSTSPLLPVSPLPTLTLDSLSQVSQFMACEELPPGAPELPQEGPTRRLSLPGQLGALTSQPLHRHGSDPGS
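U2OS cells transduced with wild-type KCNH2 virus are loaded with FluxOr dye for 45 min, and thallium flux is measured in kinetic reads before and after stimulation buffer. Rate constants are normalized to DMSO controls.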
KCNH2 3.1 block – KCNH2 3.1 (human) potassium channel inhibition; U2OS KCNH2 3.1, thallium flux FluxOr; stronger effect = lower value; activity change, % (tested at about 1.8 µM); actives 0.95% (n = 340,000); AID 720553;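 active means maximum activity change below -70%; inconclusive means maximum activity change from -70% to -50%; inactive means maximum activity change above -50%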;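 further: thallium influx rate constant from kinetic fluorescence after stimulation buffer; on the % scale 0 is the no-effect control and ±100 the full control effect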
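Channel expression came from 3.1 mutant virus (1.77 x 10^8 /mL) applied to suspended U2OS cells for 4 h. Flux was tracked with FluxOr dye plus Red40 quencher, and kinetic rate constants normalized to controls.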
MLL CXXC-DNA inh – inhibitors of human MLL CXXC domain-DNA interaction | Q03164 | MLL-CXXC / FITC-HOXA9 DNA fluorescence polarization | Potency, µM (doses to about 115 µM), for the others: top-dose activity change, negative = inhibition, actives largely listed as inhibitors | actives 0.037% (n = 290,000); active means well fitted inhibition curve with a large enough effect in the polarisation, with a control signal flat, not every such curve was filed as active; inconclusive means small, poorly fitted or top-dose-only effect, or effect the other way, or a change in a side signal; inactive means no such curve, though single readings can be large or run the other way; the % refers to the polarisation; further: potency means the concentration at half of the fitted maximal effect
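Purified MLL-CXXC (added from a 7 uM solution) was preincubated 5 min at ambient with pinned compounds in 50 mM Tris-HCl pH 7.5, 50 mM NaCl, 1 mM DTT, 0.05% BSA. Fluorescein-labeled HOX-A9 DNA (50 nM solution) followed, 30 min, then polarization read.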
Active calls of the source: *; ? = inconclusive; · = not tested or not shown; [ ] = remark or other dose.

SMILES	Menin MLL FP TR	Menin MLL FP FL	hERG WT inh	KCNH2 3.1 block	MLL CXXC-DNA inh
O=C(Cc1ccccc1F)NNC(=O)c1ccncc1	·	·	9.9	-17.8	-4.5%
CSCC[C@H](N)C(=O)N[C@@H](CO)C(=O)N[C@@H](CCCN=C(N)N)C(=O)N1CCC[C@H]1C(=O)N[C@@H](C)C(=O)N[C@@H](CS)C(=O)N1CCC[C@H]1C(=O)N[C@@H](CC(N)=O)C(=O)N[C@@H](CC(=O)O)C(=O)N[C@@H](CCCCN)C(=O)N[C@@H](Cc1ccc(O)cc1)C(=O)N[C@@H](CCC(=O)O)C(=O)O	7.0%	1.3	·	·	·
Cc1ccc(OCC(O)Cn2c(=N)n(Cc3ccccc3)c3ccccc32)cc1 (stereo not drawn)	-20.4%	2.1	-93.7*	-74.7*	?
COc1ccc(-n2c(COc3ccc(C)cc3)nnc2SCc2ccc(C#N)cc2)cc1	-15.7%	2.1	13.5	-34.1	-20.2%
CCc1ccc(C(=O)Nc2ccc(OC)c(S(=O)(=O)N3CCOCC3)c2)cc1	13.0%	1.3	10.7	11.2	-1.7%
COc1ccc(N2CCN(Cc3nc(N)nc(Nc4ccc(C)c(Cl)c4)n3)CC2)cc1	30.0%	3.7	31.4	-73.0*	11.7%
CC(C)CCNC(=O)C1CC(c2ccccc2[N+](=O)[O-])=NO1 (stereo not drawn)	·	·	-2.1	-13.0	·
CC(C)Oc1ccc(CN2CCC(n3nccc3NC(=O)C3CC3)CC2)cc1	·	·	1.6	-45.0	0.6%
CNC[C@@H]1Oc2cc(Br)ccc2S(=O)(=O)N([C@@H](C)CO)C[C@@H]1C	·	·	-0.9	3.9	·
Cc1cc(C)nc(NC(=O)/C=C/c2cccs2)c1	15.2%	-1.4	6.0	-8.7	28.5%
CCOC(=O)c1cc2c(ccn2C)n1Cc1ccccc1Cl	4.1%	-0.6	·	-88.6*	-2.4%
C[C@@H]1CN([C@H](C)CO)C(=O)CCCn2nncc2CO[C@@H]1CN(C)C(=O)Nc1ccc2c(c1)OCO2	·	·	-8.0	-5.0	·
Cn1c(CCN2CCCCC2)nc2cc(NS(=O)(=O)c3ccc(F)cc3)ccc21	5.2%	-1.3	-45.3	-89.4*	-1.5%
COc1ccc(CN2CCOCCOCCN(Cc3ccc(OC)cc3)CCOCCOCC2)cc1	·	-0.8	-11.6	-73.8*	-5.6%
CC(=O)N1CCN(C(=O)COC(=O)c2ccc(S(C)(=O)=O)cc2)CC1	·	·	-3.9	9.0	·
COc1ccc(C[C@H]2CN3C(=NC[C@@H]3Cc3ccc(O)cc3)N2C[C@H](C)NC(=O)c2ccc(C)c(Br)c2)cc1	·	2.8	-163.5*	-17.0	28.0%
CCCn1c(SCC(=O)N2CCN(c3ccccc3)CC2)nc2ccccc2c1=O	-6.5%	4.4	0.7	1.8	-11.0%
COc1ccc(CN2CCC(Oc3cc(C(=O)NC4CC4)ccc3OC)CC2)c(O)c1	·	·	-109.1*	-94.4*	-5.9%
CCCCCC1CC(CC(=O)Nc2ccc([N+](=O)[O-])cc2)C(=O)O1 (stereo not drawn)	16.7%	2.0	·	-71.3*	-7.4%
CCCCc1ncc(CN2CCC(n3nccc3NC(=O)c3ccccc3OC)CC2)[nH]1	-27.3%	-0.6	-41.6	-79.3*	1.7%
CCOC(=O)N1CCC(NC(=O)c2cc3sccc3n2CC)CC1	11.1%	3.0	-9.6	-7.7	1.2%
CC(C)CCC[C@@H](C)[C@@H]1CC[C@H]2C3=CC=C4CC(O)CC[C@]4(C)[C@H]3CC[C@@]21C (stereo partly drawn)	-25.6%	?	·	·	·
CC(Nc1ccc(Br)cn1)c1cc(Cl)ccc1O (stereo not drawn)	?	3.2	-31.3	-72.1*	?
